Assay outcomes from PubChem BioAssay.
WRN inhibitor: inhibitors of human WRN helicase; Q14191; WRN helicase unwinding, fluorescent forked duplex, kinetic; Potency, µM (doses to about 114 µM), most hits filed as inhibitors; hit rate 0.46% among 360,000; AID 651768; also: nearly all actives have a fitted effect of over 55% in size
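Fluorescence dequenching readout, ex 525 nm/em 598 nm, kinetic mode: forked duplex DNA (100 nM final) with adjacent fluorophore and quencher unwound by WRN (20 nM final) with 2 mM ATP. Compound preincubation 15 min, room temperature.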
Pol eta inh-1: blocks human DNA polymerase eta activity | recombinant Pol eta, fluorescent DNA replication assay | Potency, µM (series often up to 114 µM), usual class: inhibitors | hit rate 1.2% among 390,000 | AID 588591
Target sequence (Q9Y253 whole entry, looked up): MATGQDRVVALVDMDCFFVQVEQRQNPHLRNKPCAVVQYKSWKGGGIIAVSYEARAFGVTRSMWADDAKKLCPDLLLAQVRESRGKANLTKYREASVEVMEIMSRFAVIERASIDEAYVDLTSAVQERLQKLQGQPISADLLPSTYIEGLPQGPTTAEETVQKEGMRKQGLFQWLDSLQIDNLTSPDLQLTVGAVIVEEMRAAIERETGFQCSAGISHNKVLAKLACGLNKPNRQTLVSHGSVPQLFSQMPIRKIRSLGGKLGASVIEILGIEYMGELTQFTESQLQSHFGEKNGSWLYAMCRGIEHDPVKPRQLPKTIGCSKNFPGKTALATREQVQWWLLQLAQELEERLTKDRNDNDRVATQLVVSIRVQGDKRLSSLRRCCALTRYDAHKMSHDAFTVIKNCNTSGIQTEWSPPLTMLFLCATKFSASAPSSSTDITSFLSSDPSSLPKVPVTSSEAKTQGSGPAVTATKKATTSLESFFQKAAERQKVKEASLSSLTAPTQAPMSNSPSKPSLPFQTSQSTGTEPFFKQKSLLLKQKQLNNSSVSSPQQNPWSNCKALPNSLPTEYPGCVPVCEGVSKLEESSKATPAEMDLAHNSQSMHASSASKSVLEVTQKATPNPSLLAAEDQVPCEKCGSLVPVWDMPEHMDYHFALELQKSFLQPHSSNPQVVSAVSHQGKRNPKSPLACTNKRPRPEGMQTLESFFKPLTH
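Pol eta (10 nM) was preincubated with compounds for 15 min at room temperature, after which fluorescent replication substrate (50 nM final) was added to start the reaction. Fluorescence was read kinetically at 0 and 10 min.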
POLI inh: inhibitors of human DNA polymerase iota; Pol iota fluorescent replication assay, 10 min; hit rate 1% among 390,000; Potency, µM (series often up to 115 µM), actives largely listed as inhibitors; Q9UNA4
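Fluorescent replication assay read twice, at 0 min and 10 min after adding 50 nM (final) substrate. Enzyme (10 nM) and compounds were first incubated 15 min at room temperature; enzyme-free buffer wells were negative controls.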
Pol beta inh: blocks human DNA polymerase beta activity. P06746. Pol beta primer extension/strand displacement, fluorescence kinetic. Potency, µM (top dose mostly 114 µM), hits mostly inhibitors. hit rate 1.3% among 340,000
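Human Pol beta at 10 nM; strand-displacement substrate 50 nM final. Compound exposure 15 min at room temperature before start, reaction 10 min at room temperature.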
Pol kappa inh-1: DNA polymerase kappa (human) inhibition | Q9UBT6 | purified Pol kappa, fluorescent DNA synthesis assay, 10 min | Potency, µM (series often up to 107 µM), usual class: inhibitors | hit rate 0.53% among 400,000 | AID 588579
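First, compounds were pin-transferred onto 10 nM Pol kappa. After 15 min at room temperature, substrate was added to 50 nM final. Fluorescence was then measured kinetically at 0 and 10 min.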
GALK inh confirm: confirmation of human galactokinase (GALK) inhibitors | shares compounds with Pol eta inh-1 | purified GALK, Kinase-Glo ATP depletion luminescence | Potency, µM (titrated, usually from 115 µM), hits mostly inhibitors | hit rate 70% among 150
Redox cycling: redox cycling activity in phenol red-HRP assay | shares compounds with Pol eta inh-1 | Phenol red-HRP H2O2 redox cycling, absorbance 600 nm | Potency, µM (titrated, usually from 115 µM), actives largely listed as inhibitors | hit rate 40% among 150
HEK293 viability: reduces HEK-293 cell viability in GALK counter-screen; shares compounds with Pol eta inh-1; HEK-293 viability, ATP luminescence (CellTiter-Glo), 24/48 h; Potency, µM (series often up to 46.1 µM), actives largely listed as inhibitors; hit rate 10% among 170; AID 2547
Pol kappa inh-2: confirmation of human DNA polymerase kappa inhibitors | shares compounds with Pol eta inh-1 | hit rate 76% among 920 | purified Pol-kappa, fluorescent strand-displacement substrate | Potency, µM, usual class: inhibitors
Pol eta inh-2: confirmation of human DNA polymerase eta inhibitors | shares compounds with Pol eta inh-1 | Pol eta primer extension, TAMRA/BHQ fluorescence, 10 min | Potency, µM, usual class: inhibitors | hit rate 64% among 2,600
A number is an active result; [ ] = dose if it differs, or a comment. Rows were chosen to be rich in hits. Some 2.3% of all compounds tested hit in one or more screens of this group. Calls follow the shape of the dose curve; as a rule, active = well fitted curve in the direction sought with a large enough effect; inconclusive = small, poorly fitted or top-dose-only effect, or another doubt; inactive = no such curve, though single readings can be large; an effect the other way counts as inactive or inconclusive.

How did COc1ccc(OC)c([C@@H]2Nc3ccc(C(=O)O)cc3[C@@H]3C=CC[C@@H]32)c1 do in these assays?
Pol eta inh-1: 35µM; POLI inh: inactive; Pol beta inh: inactive; Pol kappa inh-1: inactive; Pol kappa inh-2: 34; Pol eta inh-2: 85

What do the screens show for `COc1ccc(C=NNC(=O)CCCCC(=O)NN=Cc2ccc(OC)cc2)cc1`?
WRN inhibitor: inactive; Pol eta inh-1: inactive; POLI inh: inactive; Pol kappa inh-1: inactive

How did Cn1c2ccccc2c(=O)n2c(=O)c3ccccc3cc12 do in these assays?
Pol beta inh: inactive; GALK inh confirm: 11µM; Redox cycling: 9.4µM; HEK293 viability: inactive

How did COc1cccc(NC(=O)c2ccc(-c3nc(COc4ccccc4)c(C)o3)cc2)c1 do in these assays?
Pol eta inh-1: inactive; POLI inh: inactive; Pol beta inh: inactive; Pol kappa inh-1: inactive

What do the screens show for `Cc1c(Cl)cnc(NC(=O)COC(=O)[C@H](C)NC(=O)c2ccccc2)c1Cl`?
WRN inhibitor: inactive[11.6 µM]; Pol eta inh-1: 50µM; POLI inh: inconclusive; Pol kappa inh-1: inactive; Pol kappa inh-2: inconclusive; Pol eta inh-2: inconclusive

What do the screens show for `O=S(=O)(c1ccc2ccccc2c1)N1CCN(S(=O)(=O)c2c(F)cccc2F)CC1`?
Pol eta inh-1: inactive; POLI inh: inactive; Pol kappa inh-1: inactive

What do the screens show for `Cn1c(-c2ccccc2)cc(=O)c2ccccc21`?
WRN inhibitor: inactive; Pol eta inh-1: inactive; POLI inh: inactive; Pol beta inh: inactive; Pol kappa inh-1: inactive

What do the screens show for `Cc1cc(C)cc(NS(=O)(=O)c2ccc3[nH]cc(C(=O)N(C)Cc4ccccc4)c(=O)c3c2)c1`?
Pol eta inh-1: inactive; POLI inh: inconclusive; Pol beta inh: inactive; Pol kappa inh-1: inactive

How did O=c1oc(-c2ccc(O)c(O)c2)cc2cc(O)cc(O)c12 do in these assays?
WRN inhibitor: 50µM; Pol eta inh-1: 10µM; POLI inh: 28µM; Pol kappa inh-1: inconclusive; Pol kappa inh-2: inconclusive; Pol eta inh-2: 54

Results for COc1ccc(C2=Nn3c(nnc3-c3ccccc3C(F)(F)F)SC2)cc1OC1CCOC1 (centres undefined) ?
Pol eta inh-1: inactive; POLI inh: inactive; Pol kappa inh-1: inconclusive; Pol kappa inh-2: 4.7

How did CCC1Cc2cc(O)ccc2C2=C1c1ccc(O)cc1CC2CC (centres undefined) do in these assays?
Pol kappa inh-1: inactive

How did Cc1c(CCOC(=O)c2ccc(N3CCOCC3)c([N+](=O)[O-])c2)sc[n+]1CC#N do in these assays?
WRN inhibitor: inactive; Pol eta inh-1: 50.1µM; POLI inh: inconclusive; Pol beta inh: inconclusive; Pol kappa inh-1: inactive; Pol kappa inh-2: 75.2; Pol eta inh-2: inconclusive

Results for Cc1ccc(C)c(N(CC(=O)N/N=C/c2ccc(-c3ccc([N+](=O)[O-])cc3)o2)S(=O)(=O)c2ccccc2)c1 ?
WRN inhibitor: inactive; Pol eta inh-1: inactive; POLI inh: inactive; Pol beta inh: inactive; Pol kappa inh-1: inactive

Results for O=C(COc1ccccc1C(=O)Nc1ccccc1)Nc1cccc([N+](=O)[O-])c1 ?
POLI inh: inactive; Pol kappa inh-1: inactive

Results for Cc1ccc(S(=O)(=O)N2[C@@H](c3cccc(Cl)c3)C(C(=O)O)=CC[C@H]2c2ccc(C(C)C)cc2)cc1 ?
WRN inhibitor: inactive[11.6 µM]; Pol eta inh-1: 89µM; POLI inh: inconclusive; Pol kappa inh-1: inconclusive; Pol kappa inh-2: inconclusive

Results for c1ccc(-c2nc(-c3cnc4ccccc4n3)cs2)cc1 ?
POLI inh: inactive; Pol kappa inh-1: inactive

Results for CN1C(=O)c2ccccc2NC(=O)[C@]12O[C@@H]2c1cccc(O)c1 ?
WRN inhibitor: inactive; Pol eta inh-1: 11µM; POLI inh: inconclusive; Pol beta inh: 45µM; Pol kappa inh-1: 40µM; Pol eta inh-2: 38

How did O=c1[nH]c(Nc2ccccc2)cc2cc(Br)ccc12 do in these assays?
WRN inhibitor: inactive; Pol eta inh-1: 39.8µM; POLI inh: inconclusive; Pol kappa inh-1: inconclusive; Pol eta inh-2: inconclusive

Results for CN1CCc2c(sc3nc(SCC(=O)NCc4ccco4)n(-c4ccccc4)c(=O)c23)C1 ?
WRN inhibitor: inactive; Pol eta inh-1: inactive; POLI inh: inactive; Pol beta inh: inactive; Pol kappa inh-1: inactive

What do the screens show for `COc1cccc(N2CC(NC(=O)c3cc(Cl)ccc3OC)CC2=O)c1` (centres undefined)?
Pol eta inh-1: inactive; POLI inh: inconclusive; Pol beta inh: inactive; Pol kappa inh-1: inactive

How did Cc1c(C(=O)N2CCOCC2)oc2c1-c1nn(CC(=O)NCc3cccc(Cl)c3)cc1CC2 do in these assays?
Pol eta inh-1: inactive; POLI inh: inactive; Pol beta inh: inactive; Pol kappa inh-1: inactive

Results for CC(NC(=O)c1cnn2c1NC(=C1CC1)C=C2C(F)F)c1ccncc1 (centres undefined) ?
POLI inh: inactive; Pol kappa inh-1: inactive

What do the screens show for `C=CCC(=O)OCCCCCCOc1ccc(C(=O)O)cc1`?
WRN inhibitor: inactive; Pol eta inh-1: inactive; POLI inh: inactive; Pol beta inh: inactive; Pol kappa inh-1: inactive

What do the screens show for `CN=c1scc(C)n1/N=C/c1cc(Br)c(O)c(OC)c1`?
WRN inhibitor: inactive; Pol eta inh-1: inactive; POLI inh: inactive; Pol beta inh: inactive; Pol kappa inh-1: inactive

Results for Cc1cnc(C(=O)NCC(=O)Nc2ccccc2Br)cn1 ?
WRN inhibitor: inactive[11.6 µM]; Pol eta inh-1: 31.6µM; POLI inh: 17.8µM; Pol kappa inh-1: inconclusive; Pol kappa inh-2: inconclusive; Pol eta inh-2: inconclusive
